Source: PubChem BioAssay
CYP2C9 inh: human CYP2C9 inhibition; P11712; CYP2C9 Supersomes, luciferin-H conversion, luminescence; inhibition, % at 5 µM; 20% of 96,000 active;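 active = blocking of liver enzyme CYP2C9 beyond about 50% at 5 µM, limit read from the data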
CYP2C19 inh: inhibitors of human CYP2C19. P33261. CYP2C19 Supersomes, luciferin-H EGE luminescence, 30 min. inhibition, % at 5 µM. 21% of 96,000 active. AID 778;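 active = CYP2C19 inhibition above a set limit at 5 µM in the primary screen, cut at about 50% in these data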;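 note: plate controls were negative control wells for no effect and 2.5 mM tranylcypromine positive control for full effect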
Target sequence (P33261 whole entry, looked up): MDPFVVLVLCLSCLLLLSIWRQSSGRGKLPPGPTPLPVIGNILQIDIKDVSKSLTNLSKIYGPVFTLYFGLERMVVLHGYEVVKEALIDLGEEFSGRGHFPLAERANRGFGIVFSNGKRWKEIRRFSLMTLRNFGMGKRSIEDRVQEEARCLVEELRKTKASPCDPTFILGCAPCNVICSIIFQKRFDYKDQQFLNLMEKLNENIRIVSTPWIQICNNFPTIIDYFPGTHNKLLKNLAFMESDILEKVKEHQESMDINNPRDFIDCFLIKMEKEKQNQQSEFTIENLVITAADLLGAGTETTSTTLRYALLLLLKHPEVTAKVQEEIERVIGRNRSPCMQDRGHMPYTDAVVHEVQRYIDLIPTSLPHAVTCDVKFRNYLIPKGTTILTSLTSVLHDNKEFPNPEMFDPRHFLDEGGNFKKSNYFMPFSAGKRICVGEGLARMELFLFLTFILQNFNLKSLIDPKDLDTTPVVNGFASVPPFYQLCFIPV
Cav32 inh: inhibitors of human Cav3.2 T-type calcium channel | Cav3.2-expressing cells, Fluo-4 calcium fluorescence FDSS; stronger effect = lower value | 4% of 100,000 active | B-score at 10 µM | O95180 | AID 449739;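 active = single-dose well whose peak fluorescence ratio is a statistical outlier from its plate by either plate-standardised score or position-corrected B-score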
CYP2C9 act: increases human cytochrome P450 2C9 activity; P11712; recombinant CYP2C9, luciferin-H conversion, luminescence; stronger effect = higher value; factor 1 = untreated enzyme, 0 = blocked; activation factor at 5 µM; 1.4% of 96,000 active; AID 1024;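 active = activation factor of 2 or more for CYP2C9 at a 5 µM dose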;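 note: 0 = sulfaphenazole-blocked wells and 1 = vehicle-only wells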
CYP2C19 act: increases human CYP2C19 enzyme activity | activation factor at 5 µM | recombinant CYP2C19, luciferin-H EGE luminescence; stronger effect = higher value; 0 = fully inhibited enzyme, 1 = untreated enzyme | 96,000 tested, under 10 active | P33261;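 active = activation factor of at least 2 at 5 µM in the primary screen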;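 note: 0 = wells with 2.5 mM tranylcypromine and 1 = vehicle-only wells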
Active calls of the source: *; x = no result given. In the library only some 27% were active in any assay of this set; here they are far more common.

SMILES | CYP2C9 inh | CYP2C19 inh | Cav32 inh | CYP2C9 act | CYP2C19 act
Cn1c(=O)n(Cc2ccccc2)c(=O)c2c1nc1n2CCCN1Cc1ccccc1 | 1 | 17 | x | 1 | 0.8
CCCNC(=O)Cn1c(=O)oc2ccccc21 | -6 | 74* | 1.1 | 1.1 | 0.3
Cc1occc1-c1nnc(SCC(=O)NCCc2ccccc2)n1C(C)c1ccccc1 (stereo not given) | 84* | 26 | -3.5 | 0.2 | 0.7
O=C(NCC(=O)N(c1ccccc1)C(C(=O)NC1CCCCC1)c1ccncc1)c1ccco1 (stereo not given) | 22 | 23 | 0.83 | 0.8 | 0.8
COc1ccc(CN(Cc2nc3ccccc3c(=O)[nH]2)C(=O)NC2CCCCC2)cc1 | 40 | 47 | 0.7 | 0.6 | 0.5
Cc1onc(-c2ccccc2)c1C(=O)OCC(=O)Nc1ccc2c(c1)OCO2 | 52* | 54* | -0.91 | 0.5 | 0.5
CC(C(=O)N(C1CC1)C1(C(=O)Nc2ccccc2)CCCC1)N1C(=O)c2ccccc2C1=O (stereo not given) | 22 | 37 | -2 | 0.8 | 0.6
Cc1c([N+](=O)[O-])c(C(=O)Nc2ccc3c(c2)OCCO3)nn1C | 5 | 68* | 0.94 | 0.9 | 0.3
COc1cccc(C(=O)Nc2nnc(-c3cccs3)o2)c1 | 40 | 21 | x | 0.6 | 0.8
Cc1ccc(S(=O)(=O)NC(=NCC(=O)O)c2ccccc2)cc1 | -5 | -6 | -0.0083 | 1 | 1.1
O=C(Nc1ccc(NC(=S)NC(=O)C(c2ccccc2)c2ccccc2)cc1)c1ccccc1 | x | x | -4.3* | x | x
CCOC(=O)N1CCN(S(=O)(=O)N(C)C)CC1 | -8 | 10 | x | 1.1 | 0.9
CCC(Sc1nc(C)cc(C)n1)C(=O)Nc1ccc(Cl)cn1 (stereo not given) | x | x | -0.71 | x | x
Fc1ccccc1OCCCN1CCOCC1 | -29 | 6 | 0.05 | 1.3 | 0.9
CCOC(=O)N1CCN(C(=O)c2oc(=O)c3ccccc3c2-c2ccc(C)cc2)CC1 | 59* | 60* | -1.4 | 0.4 | 0.4
O=C(NCc1ccc(OC(F)(F)F)cc1)C12CN(Cc3ccccc3)CC1C(c1cccc([N+](=O)[O-])c1)=NO2 (stereo not given) | 57* | 76* | -3.8* | 0.4 | 0.2
CCNC(=O)C1CC(=O)OC12CCCCC2 (stereo not given) | 0 | 31 | 0.61 | 1 | 0.7
Cc1ccccc1Nc1c(N)c(=O)oc2ccccc12 | 65* | 96* | -1.3 | 0.4 | 0
N#C/C(=C\c1ccc(Cl)cc1Cl)c1n[nH]c(Cn2cncn2)n1 | 78* | 61* | -0.074 | 0.2 | 0.4
O=C1CC(N2CCN(Cc3ccc4c(c3)OCO4)CC2)C(=O)N1CCc1ccccc1 (stereo not given) | 3 | 14 | 0.27 | 1 | 0.9
O=C(CN(Cc1cccs1)C(=O)CNS(=O)(=O)c1ccc(Cl)cc1)NCc1ccco1 | 28 | 38 | -4 | 0.7 | 0.6
O=C(CSc1ncnc2sc3c(c12)CCCCC3)NCc1ccco1 | 31 | 34 | -2 | 0.7 | 0.7
COc1ccc(S(=O)(=O)NCc2csc(-c3cccnc3)n2)cc1 | 68* | 91* | -0.041 | 0.3 | 0.1
CCOC(=O)c1ccc(NC(=O)N(CC)CC)cc1 | 9 | 43 | 0.4 | 0.9 | 0.6
Cc1ccc(-c2noc(CCC(=O)N3CCN(c4cccc(C(F)(F)F)c4)CC3)n2)cc1 | 93* | 77* | x | 0.1 | 0.2
SMILES | CYP2C9 inh | CYP2C19 inh | Cav32 inh | CYP2C9 act | CYP2C19 act
CN(C)CCCOC(=O)C1c2ccccc2Oc2ccccc21 | -23 | 74* | 0.012 | 1.2 | 0.3
NC(=O)C1CCN(C(=O)c2ccc(Oc3ccccc3)cc2)CC1 | 56* | 13 | 0.45 | 0.4 | 0.9
Cc1cccc(N2CCCC2=Nc2ccc(Br)cc2C#N)c1 | 6 | 2 | 1.4 | 0.9 | 1
CCCCOC(=O)c1ccc(NC(=O)CSC2=Nc3ccccc3C3CC=NN23)cc1 (stereo not given) | 86* | 38 | x | 0.1 | 0.6
Cc1ccc(Oc2ncc(CN3CCOCC3)s2)cc1 | 21 | 79* | 0.95 | 0.8 | 0.2
C/C(=C(\C#N)C(=O)NCc1ccccc1)N(C)C | 10 | 12 | -0.12 | 0.9 | 0.9
Cc1cc(C)cc(NC(=O)CN2C(=O)NC(C)(c3ccccc3)C2=O)c1 (stereo not given) | -10 | 4 | -3.2 | 1.1 | 1
O=S(=O)(Nc1ccncc1)c1ccc(Cl)cc1 | 40 | 4 | 0.063 | 0.6 | 1
COc1ccc(-c2nnc(SCC(=O)Nc3ncc(C)s3)n2-c2ccccc2)cc1OC | 51* | 62* | 0.46 | 0.5 | 0.4
OCCN(Cc1ccccc1)Cc1ccccc1F | 19 | 77* | -0.016 | 0.8 | 0.2
